The list is not random: actives were taken first. Their share in the collection is about 8.7%.
Pf growth 48h: inhibits P. falciparum growth in the first generation, 48 h; P. falciparum luciferase growth in erythrocytes, 48 h; Potency, µM (series often up to 28.7 µM), inactives show at the top dose activity change, negative = inhibition, actives largely listed as inhibitors; hit rate 5.9% among 310,000
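Erythrocytes infected with P. falciparum carrying an integrated firefly luciferase reporter (2% hematocrit, 0.1% parasitemia final) were exposed to compounds in RPMI 1640 with 0.5% Albumax at 37 C, 5% CO2. Growth inhibition was scored as reduced luminescence.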
VACV mCherry inh: inhibitors of vaccinia virus infection (mCherry reporter signal) | hit rate 0.63% among 310,000 | Potency, µM (highest dose often 36.5 µM), for inactives: at the top dose activity change, negative = inhibition, hits mostly inhibitors | AID 720579 | Vaccinia virus mCherry reporter infection, fluorescence; calls by dose curve; tested in A549 cells; also: nearly all actives have a fitted effect of over 35% in size
AMA1 RON2 block: inhibitors of Plasmodium falciparum AMA1-RON2 interaction; hit rate 0.2% among 360,000; AlphaScreen AMA1-biotinylated RON2 peptide binding; AID 720542; Potency, µM (doses to about 58.2 µM), without a hit: top-dose activity change, negative = inhibition, usual class: inhibitors;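 also: 0% = vehicle wells and -100% = peptide control; nearly all actives have a fitted effect of over 45% in size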
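AMA1 (3D7) with his tag at 25 nM final met compounds first, then biotinylated RON2 peptide at 25 nM; detection used donor plus acceptor beads, 10 µg/mL apiece, read by AlphaScreen after 30 min at room temperature.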
Pf growth 96h: P. falciparum growth inhibition at 96 hour, primary screen for plastid delayed-death inhibitors | P. falciparum luciferase reporter growth, 96 h | Potency, µM (top dose mostly 28.7 µM), for inactives: top-dose activity change, negative = inhibition, usual class: inhibitors | hit rate 6.9% among 320,000
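96 h incubation, 37 C, 5% CO2, of luciferase-reporter P. falciparum-infected RBCs (2% hematocrit, 0.05% parasitemia final) with test compounds; endpoint luminescence.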
VACV Venus inh: vaccinia inhibition (Venus reporter). hit rate 0.46% among 330,000. Vaccinia virus Venus reporter expression, fluorescence. AID 720580. Potency, µM (top dose mostly 36.5 µM), for the others: at the top dose activity change, negative = inhibition, usual class: inhibitors; calls by dose curve; tested in A549 cells; also: nearly all actives have a fitted effect of over 30% in size
The depositor's hits bear a star; [ ] = remark or other dose. Unless noted, calls follow the shape of the dose curve; as a rule, active = well fitted curve in the direction sought with a large enough effect; inconclusive = small, poorly fitted or top-dose-only effect, or another doubt; inactive = no such curve, though single readings can be large; an effect the other way counts as inactive or inconclusive. Unless noted, % is scaled to controls: 0 for no effect and ±100 for the full control effect; potency is read from the fitted curve at half-maximal effect.

How did COc1ccc(C2(c3ccc(OC)cc3)NC(=O)N(CC(=O)Nc3ccc(OC(F)F)cc3)C2=O)cc1 do in these assays?
Pf growth 48h: 12µM*; VACV mCherry inh: inconclusive; AMA1 RON2 block: -13%; Pf growth 96h: inconclusive; VACV Venus inh: inconclusive

How did COc1ccc(-c2cc(C(=O)Nc3cc(Br)ccc3O)no2)cc1 do in these assays?
Pf growth 48h: 10µM*; VACV mCherry inh: -14%; AMA1 RON2 block: -5%; Pf growth 96h: -1%; VACV Venus inh: -4%

What do the screens show for `CCC(NC(=O)c1[nH]c(C)c(C(C)=O)c1C)c1ccc(Br)cc1` (stereo not given)?
Pf growth 48h: 9.3µM*; VACV mCherry inh: inactive; AMA1 RON2 block: -5%; Pf growth 96h: inconclusive; VACV Venus inh: -11%

How did O=[N+]([O-])c1ccc(N2CCN(Cc3ccccc3)CC2)c2c1no[n+]2[O-] do in these assays?
VACV mCherry inh: inconclusive; AMA1 RON2 block: 22µM*; VACV Venus inh: 4%

How did COc1cc(/C=C(\C#N)c2nc3ccccc3[nH]2)cc(Br)c1OCc1ccccc1 do in these assays?
Pf growth 48h: 2.9µM*; VACV mCherry inh: -15%; AMA1 RON2 block: 24%; Pf growth 96h: -15%; VACV Venus inh: -13%

How did Cc1cccc2sc(N(Cc3cccnc3)C(=O)Cc3ccccc3)nc12 do in these assays?
VACV mCherry inh: inactive; VACV Venus inh: -10%

What do the screens show for `COC(=O)c1sccc1S(=O)(=O)N1CCN(c2ccc(C)cc2C)CC1`?
VACV mCherry inh: 1%; VACV Venus inh: 10%

How did CC(C)(C)C(=O)Nc1ccc(C(=O)N/N=C/c2ccccc2OC(=O)c2ccc(Cl)cc2)cc1 do in these assays?
Pf growth 48h: inconclusive; VACV mCherry inh: 7.9µM*; AMA1 RON2 block: 22%; Pf growth 96h: inconclusive; VACV Venus inh: inconclusive

Results for COc1ccc(S(=O)(=O)c2cnc3ccc(Cl)cc3c2N2CCCCC2C)cc1 (stereo not given) ?
VACV mCherry inh: -16%; VACV Venus inh: inconclusive

What do the screens show for `O=C1C[C@H]2C=CCc3cccc(c32)CN1Cc1ccc(Cl)cc1`?
VACV mCherry inh: -1%; VACV Venus inh: -11%

Results for Cc1cc(N2CCC(C)CC2)nc(-n2nc(C)cc2C)n1 ?
Pf growth 48h: 0.74µM*; AMA1 RON2 block: -1%; VACV Venus inh: -29%

How did CC1(C)Cc2c(sc(NC(=O)C(C)(C)C)c2C#N)C(C)(C)N1 do in these assays?
Pf growth 48h: inconclusive; AMA1 RON2 block: 1%; Pf growth 96h: 3.3µM*; VACV Venus inh: -14%

How did CC(C)Oc1cccc(C(=O)C2CCCN(S(C)(=O)=O)C2)c1 (stereo not given) do in these assays?
Pf growth 48h: 44%; VACV mCherry inh: inactive; AMA1 RON2 block: 0%; Pf growth 96h: 3.7µM*; VACV Venus inh: -8%

What do the screens show for `Nc1ccc(C(=O)OCCCc2nc3cc4ccccc4cc3[nH]2)cc1`?
Pf growth 48h: inconclusive; AMA1 RON2 block: -7%; Pf growth 96h: inconclusive

What do the screens show for `CCOC(=O)c1c(NC(C)=O)c2c3c(sc2n1Cc1nc(-c2ccc(Cl)cc2)oc1C)CCCC3`?
VACV mCherry inh: -12%; VACV Venus inh: -18%

How did Cc1ccc(-c2ccc(CCC(=O)O)n2-c2ccc(C(C)C)cc2)cc1 do in these assays?
VACV mCherry inh: -25%; VACV Venus inh: -24%

What do the screens show for `COc1ccc(-c2[nH]ncc2C(=O)NCc2ccccc2C)cc1`?
VACV mCherry inh: -11%; VACV Venus inh: -14%

What do the screens show for `CSc1nccc(-c2cc(Cl)c3c(c2)CC(CNC(=O)c2ccc(C)nc2)O3)n1` (stereo not given)?
VACV mCherry inh: inactive; VACV Venus inh: 0%

How did Fc1ccc(Nc2ncnc3onc(-c4ccc(Cl)cc4)c23)cc1Cl do in these assays?
VACV mCherry inh: -12%; VACV Venus inh: 1%

Results for COc1cc(/C=C(\C#N)c2nc3ccccc3[nH]2)cc(Br)c1OCc1ccc(F)cc1 ?
Pf growth 48h: 3.7µM*; VACV mCherry inh: -16%; AMA1 RON2 block: -17%; Pf growth 96h: 2.1µM*; VACV Venus inh: -1%

How did CS(=O)(=O)N1CCN(c2nc(-c3cccs3)nc3ccccc23)CC1 do in these assays?
VACV mCherry inh: -7%; VACV Venus inh: -16%

Results for COc1ccc(CN2CCOc3ccc(C(O)c4cccnc4)cc3C2)c(F)c1 (stereo not given) ?
VACV mCherry inh: -14%; VACV Venus inh: -9%

How did CC(C)n1ncc2c(C(=O)N3CCN(Cc4ccc(Cl)s4)CC3)cc(C3CC3)nc21 do in these assays?
Pf growth 48h: 13µM*; VACV mCherry inh: inconclusive; AMA1 RON2 block: 0%[11.6 µM]; Pf growth 96h: inconclusive; VACV Venus inh: -17%

How did CCc1ccc(CNC(=O)c2c3c(nc4ccccc24)C(=O)N(C2CCCCC2)C3)cc1 do in these assays?
VACV mCherry inh: -11%; VACV Venus inh: -23%

What do the screens show for `CC1(c2ccc(OC(F)F)cc2)NC(=O)N(CC(=O)Nc2ccc(OC(F)F)cc2)C1=O` (stereo not given)?
Pf growth 48h: 7%; VACV mCherry inh: -6%; AMA1 RON2 block: 3%; Pf growth 96h: 11%; VACV Venus inh: -1%

How did COc1ccc(S(=O)(=O)N(CCO)c2ccccc2CN(C)C/C=C/c2ccc(Cl)cc2)cc1 do in these assays?
VACV mCherry inh: -11%; VACV Venus inh: -12%

What do the screens show for `N#CC1=C(N)C(C#N)(C#N)C(c2cccnc2)C2COCC=C12` (stereo not given)?
Pf growth 48h: -5%; VACV mCherry inh: -19%; AMA1 RON2 block: 20%; VACV Venus inh: -10%

What do the screens show for `COc1cc(C2Nc3ccccc3C(=O)N2Cc2ccco2)ccc1O` (stereo not given)?
VACV mCherry inh: -21%; VACV Venus inh: -5%

Results for CCOC(=O)CCc1c(C)nc(SCCN2CCCC2)c(C#N)c1C ?
Pf growth 48h: inconclusive; AMA1 RON2 block: 26%; Pf growth 96h: 5.2µM*

What do the screens show for `Cc1c(C(=O)N2CCN(C)CC2)oc2ccc(S(=O)(=O)N3CCOCC3)cc12`?
Pf growth 48h: -21%; AMA1 RON2 block: 4%; Pf growth 96h: 8.3µM*

How did CC(C)c1nc(NCC2CCCO2)c(C#N)c2c1COC(C)(C)C2 (stereo not given) do in these assays?
Pf growth 48h: 13µM*; VACV mCherry inh: -18%; AMA1 RON2 block: -3%; Pf growth 96h: 0%; VACV Venus inh: -21%

What do the screens show for `NC(CCc1ccccc1)c1csc(NC(=O)Nc2ccccc2Oc2ccccc2)n1` (stereo not given)?
VACV mCherry inh: inconclusive; AMA1 RON2 block: 65%; VACV Venus inh: 11µM*

How did COc1ccc(-c2cc(C(F)(F)F)nc(SCC(=O)Nc3ccc(O)cc3)n2)cc1OC do in these assays?
VACV mCherry inh: 1%; VACV Venus inh: 4%

Screens from PubChem.
